Drawing on PubChem BioAssay (NCATS), this text covers Potency for eight compounds.

Each structure is given as a SMILES string. Records with an inconclusive call do not appear. Where a call stands in place of a potency, no number is given. Calls of active or inactive are those of the source. The call rests on the fitted dose curve; in most records, active means well fitted inhibition curve with a large enough effect; inconclusive means small, poorly fitted or top-dose-only effect; inactive means no such curve, though single readings can be large or run the other way.

For the test, the system named is Zika virus NS2B-NS3 protease (linked construct). Kind of test: Primary screen NINDS Rhodamine qHTS for Zika virus inhibitors (AID 1347160). Further: nearly all actives have a fitted effect of over 55% in size. The note with it: purified NS2B-NS3 protease, Rhodamine110 substrate fluorescence; series mostly up to 57.1 µM. The procedure, abridged: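 Each compound, titrated, sat 15 min with 25 nM linked protease before 1.5 microM Rhodamine110 substrate went in. Fluorescence gain over the next 15 min, in pH 8.0 Tris with Tween 20, gave Hill-fitted curves.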
Take `CCCCC(=O)N(Cc1ccc(-c2ccccc2-c2nn[nH]n2)cc1)C(C(=O)O)C(C)C` (stereo not drawn): the Potency entry is “inactive”.
The entry for `CCCCc1nc(Cl)c(CO)n1Cc1ccc(-c2ccccc2-c2nnn[nH]2)cc1` is “inactive”; for `COc1ccc2c(c1)CN(C(=O)CCN1CCC(Cc3ccccc3)CC1)CCS2` it is “inactive”; for `C=C1C(=O)O[C@@H]2[C@H]1[C@H](O)C[C@]1(C)[C@@H](O)CC=C(C)[C@@H]21` it is “inactive”.
The entry for `CCNC(=O)[C@@H]1CCCN1C(=O)[C@H](CCCN=C(N)N)NC(=O)[C@H](CC(C)C)NC(=O)[C@@H](CC(C)C)NC(=O)[C@H](Cc1ccc(O)cc1)NC(=O)[C@H](CO)NC(=O)[C@H](Cc1c[nH]c2ccccc12)NC(=O)[C@H](Cc1cnc[nH]1)NC(=O)[C@@H]1CCC(=O)N1` is “inactive”; for `COc1ccc(C2(CNC(=O)[C@](C)(Cc3c[nH]c4ccccc34)NC(=O)Nc3ccc([N+](=O)[O-])cc3)CCCCC2)nc1` it is “inactive”; for `CCN(CC)Cc1cccc(/C=C/c2nc3ccc(F)cc3c(=O)n2-c2ccccc2Cl)n1` it is “inactive”.
Consider `C=C(C(=O)O)C1CC2=C(C)C(=O)CC2C(C)CC1O` (stereo not drawn), for which the Potency result is “inactive”.
